Source: PubChem
Hits are enriched below; roughly 2.8% of the tested compounds scored in any of these assays.
GLP1R inv ag: acts as inverse agonist at human GLP-1 receptor; P43220; HEK293 GLP-1R CRE-luciferase, luminescence, 24 h; GLP-1R form is constitutively active; Potency, µM (top dose mostly 38.3 µM), for inactives: at the highest dose activity change, negative = inhibition, actives largely listed as inhibitors; 410,000 tested, 1.6% active; AID 624417; note: potency is the fitted concentration of half-maximal effect; % is set by controls: 0 for no effect and ±100 for the full control effect; nearly all actives have a fitted effect of over 55% in size
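Using stably transfected HEK293 (constitutively active GLP-1R, cAMP-luciferase reporter), compounds were incubated 24 hr and luciferase measured by luminescence.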
hERG WT inh: KCNH2 (human, wildtype) channel inhibition; Q12809; U2OS, BacMam KCNH2, thallium flux FluxOr; stronger effect = lower value; activity change, % at 1.84 µM; 340,000 tested, 0.37% active; AID 720551;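 active = maximum activity change below -70%; inconclusive = maximum activity change between -70% and -50%; inactive = maximum activity change above -50%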; note: % is set by controls: 0 for no effect and ±100 for the full control effect
Target sequence (Q12809 whole entry, looked up): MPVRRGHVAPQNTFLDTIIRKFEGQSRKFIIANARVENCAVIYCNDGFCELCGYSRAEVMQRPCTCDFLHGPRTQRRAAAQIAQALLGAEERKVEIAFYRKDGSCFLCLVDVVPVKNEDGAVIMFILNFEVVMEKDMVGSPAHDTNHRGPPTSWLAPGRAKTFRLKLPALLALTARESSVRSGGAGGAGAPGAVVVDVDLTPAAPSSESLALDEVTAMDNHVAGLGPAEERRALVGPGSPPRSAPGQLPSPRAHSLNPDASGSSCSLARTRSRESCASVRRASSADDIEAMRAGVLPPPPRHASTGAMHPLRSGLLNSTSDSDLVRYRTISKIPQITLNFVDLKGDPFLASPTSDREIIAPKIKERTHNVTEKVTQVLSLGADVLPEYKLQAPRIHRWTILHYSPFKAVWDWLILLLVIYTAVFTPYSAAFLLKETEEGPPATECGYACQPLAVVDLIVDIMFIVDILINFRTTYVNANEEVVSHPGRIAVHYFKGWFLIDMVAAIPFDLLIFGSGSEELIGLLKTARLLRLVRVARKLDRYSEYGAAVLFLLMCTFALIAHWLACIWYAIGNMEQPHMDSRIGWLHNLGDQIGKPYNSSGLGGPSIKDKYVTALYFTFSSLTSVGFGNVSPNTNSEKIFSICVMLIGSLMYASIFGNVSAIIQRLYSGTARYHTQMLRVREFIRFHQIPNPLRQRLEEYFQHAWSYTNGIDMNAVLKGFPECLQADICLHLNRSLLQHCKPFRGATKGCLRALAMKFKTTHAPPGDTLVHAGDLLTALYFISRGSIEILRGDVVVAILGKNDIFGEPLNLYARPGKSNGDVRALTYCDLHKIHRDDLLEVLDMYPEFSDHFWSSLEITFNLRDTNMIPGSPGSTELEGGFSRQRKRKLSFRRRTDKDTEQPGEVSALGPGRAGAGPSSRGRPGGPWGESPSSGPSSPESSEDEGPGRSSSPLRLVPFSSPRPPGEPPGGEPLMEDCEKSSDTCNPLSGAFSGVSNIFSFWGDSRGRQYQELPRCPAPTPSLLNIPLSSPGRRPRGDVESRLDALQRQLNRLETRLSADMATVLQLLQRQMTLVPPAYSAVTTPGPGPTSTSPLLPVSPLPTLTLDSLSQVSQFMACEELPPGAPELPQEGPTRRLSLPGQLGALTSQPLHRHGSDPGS
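U2OS cells transduced with wild-type KCNH2 virus are loaded with FluxOr dye for 45 min, and thallium flux is measured in kinetic reads before and after stimulation buffer. Rate constants are normalized to DMSO controls.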
KCNH2 3.1 inh: KCNH2 3.1 (human) potassium channel inhibition; U2OS KCNH2 3.1, thallium flux FluxOr; stronger effect = lower value; activity change, % (tested at about 1.8 µM); 340,000 tested, 0.95% active; AID 720553;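 active = maximum activity change below -70%; inconclusive = maximum activity change from -70% to -50%; inactive = maximum activity change above -50%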;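 note: thallium influx rate constant from kinetic fluorescence after stimulation buffer; % is set by controls: 0 for no effect and ±100 for the full control effect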
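Channel expression came from 3.1 mutant virus (1.77 x 10^8 /mL) applied to suspended U2OS cells for 4 h. Flux was tracked with FluxOr dye plus Red40 quencher, and kinetic rate constants normalized to controls.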
HEK293 tox: cytotoxic in the GLP-1 receptor inverse agonist counter-screen; 410,000 tested, 0.13% active; AID 624418; HEK293 cAMP-luciferase reporter cells, luminescence, 24 h; Potency, µM (titrated, usually from 38.3 µM), inactives show at the top dose activity change, negative = inhibition, actives largely listed as inhibitors;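 note: loss of luciferase light is scored as toxicity; potency is the fitted concentration of half-maximal effect; % is set by controls: 0 for no effect and ±100 for the full control effect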
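Seeding density was 200 cells/uL; after overnight-length (12 h) culture, 23 nL compounds went on for 24 h at 37 °C. Readout used a luciferase detection reagent, luminescence taken after 12 min at room temperature.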
GLS inhibitor: inhibitors of human glutaminase (GLS) | GLS enzymatic activity, qHTS titration | Potency, µM (top dose mostly 45.5 µM), for inactives: at the top dose activity change, negative = inhibition, usual class: inhibitors | AID 624170 | O94925 | 410,000 tested, 0.21% active; note: potency is the fitted concentration of half-maximal effect; % is set by controls: 0 for no effect and ±100 for the full control effect
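Enzyme dispensed in phosphate buffer (45 mM, pH 8.2, 0.02% Tween-20), compounds pinned in, then 1 mM L-glutamine solution and the glutamate oxidase–HRP–Amplex Red mix added; fluorescence read immediately and again after 30 min at room temperature.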
GLP-1R agonist: activates the human GLP-1 receptor | HEK293 GLP-1R CRE-luciferase, luminescence, 4-6 h; cells express a hypersensitive GLP-1R form | Potency, µM (top dose mostly 45.6 µM), for inactives: at the top dose activation, actives largely listed as activators | 380,000 tested, 0.007% active | P43220; note: potency is the fitted concentration of half-maximal effect; % of control where 0% means no effect
The depositor's hits bear a star; ? = inconclusive; . = not tested or not shown. Unless noted, calls come from the whole dose curve; as a rule, active = well fitted curve in the direction sought with a large enough effect; inconclusive = small, poorly fitted or top-dose-only effect, or another doubt; inactive = no such curve, though single readings can be large; an effect the other way counts as inactive or inconclusive.

SMILES	GLP1R inv ag	hERG WT inh	KCNH2 3.1 inh	HEK293 tox	GLS inhibitor	GLP-1R agonist
O=C1C2C(c3ccccc3)CC=CC2[C@H](c2cccc([N+](=O)[O-])c2)N1Cc1ccccc1 (some centres not stated)	10µM*	-10.3	-32.6	2.6%	8.7%	-4.8%
O=P(O)(O)C(O)(Cc1cnc2ccccn12)P(=O)(O)O	.	.	.	.	1.8%	-5.9%
O=C(COC(=O)C(O)c1ccccc1)NC12CC3CC(CC(C3)C1)C2 (configuration not stated)	2.3%	-1.2	6.8	-3.2%	-6.2%	7.7%
CCn1c(SCC(=O)Nc2ccccc2)nc2c([nH]c3ccccc32)c1=O	12.1%	.	.	-7.2%	-13.5%	9.8%
Cc1cc(OCC(O)CN2CCN(c3ccccn3)CC2)cc(C)c1Cl (configuration not stated)	11.2µM*	5.5	-21.1	-10.1%	12.3%	-1.0%
CCOc1ccc(C2c3c(oc4ccc(C)cc4c3=O)C(=O)N2c2nc(C)c(C)s2)cc1OC (configuration not stated)	19.2%	.	.	1.2%	-14.3%	.
COc1ccc(-n2c(=O)c3c4c(sc3n(Cc3ccc(C(C)(C)C)cc3)c2=O)CCC4)c(OC)c1	6.31µM*	.	.	-3.3%	13.0%	.
CCOC(=O)CSC1=C(C#N)C(c2ccc(C)o2)CC(=O)N1 (configuration not stated)	0.562µM*	9.6	4.6	-28.1%	-8.6%	18.2%
O=C(COC(=O)C1CC2C=CC1C2)Nc1cccc(S(=O)(=O)N2CCOCC2)c1 (configuration not stated)	-2.3%	1.6	-104.3*	-9.2%	0.0%	4.4%
Cc1cccc(NS(=O)(=O)c2ccc(C(=O)NCC3(N4CCCCC4)CCCCC3)cc2)c1C	?	8.4	-77.8*	?	-1.1%	4.0%
CCOc1ccccc1N1CCN(C(=S)NC(=O)C23CC4CC(CC(C4)C2)C3)CC1	?	-0.4	2.8	?	-0.1%	3.1%
c1ccc2nc(N3CCCC3)c(N3CCCC3)nc2c1	1.78µM*	-7.8	-1.1	-2.2%	18.2%	6.2%
Cc1sc(C2C(C#N)=C(N)N(c3ccc(Cl)cc3)C3=C2C(=O)CCC3)cc1CN1CCOCC1 (configuration not stated)	0.2%	.	.	1.3%	-21.1%	.
CC1(C)CCCN(C(=O)N2c3ccccc3Sc3ccccc32)C1	4.47µM*	0.0	12.3	-5.1%	7.4%	6.4%
O=C(CSc1nnc(NC(=O)c2ccccc2F)s1)NC1CC1	-9.6%	-1.3	20.2	-1.4%	31.3%	-0.3%
CCN(CC)S(=O)(=O)c1cc([N+](=O)[O-])ccc1NNC(=O)Nc1ccc(Cl)c(Cl)c1	2.24µM*	7.4	0.0	?	1.9%	-8.5%
O=C(NCCCN1CCCC1=O)c1cccc(S(=O)(=O)N2CCCCC2)c1	-4.0%	-9.9	-2.7	6.3%	-1.0%	7.8%
CCc1ccc(CN2CCC(n3nccc3NC(=O)Cc3ccccc3)CC2)o1	-18.2%	17.2	-16.9	-1.3%	11.7%	0.0%
COc1cccc(CC(=O)Nc2nc(-c3ccc(F)c(F)c3)cs2)c1	-81.6%	-3.9	-93.5*	0.0%	-4.1%	0.2%
Cc1cccc(C)c1N(CC(=O)N1CCN(c2ccccc2F)CC1)S(C)(=O)=O	16.2%	-0.2	-1.7	8.4%	5.0%	-2.2%
Cc1ccc(CN(C(=O)c2ccccc2Br)C2CCS(=O)(=O)C2)o1 (configuration not stated)	4.7%	.	.	4.3%	-2.5%	.
COc1ccc(CNCC(O)(c2ccccc2)c2ccc(Cl)cc2)cc1 (configuration not stated)	-5.5%	-21.5	-72.0*	?	-1.0%	0.6%
